From PubChem BioAssay (Tox21) come the findings set out here.

Each structure is given as a SMILES string. Results filed as inconclusive are left out. Active and inactive are the calls of the source. Calls come from the whole dose curve; as a rule, active = well fitted cell-killing curve with a large enough effect in the repeat runs; inconclusive = weak or mixed curves, or effect the other way; inactive = no such curve, though single readings can be large or run the other way. Where a SMILES comes first, the peptide text is derived from it.

A short description of the assay: qHTS assay to identify small molecule antagonists of the vitamin D receptor (VDR) signaling pathway - cell viability counter screen (AID 743225). Note: nearly all actives have a fitted effect of over 50% in size. Conditions: VDR-bla HEK293T viability, CellTiter-Glo luminescence, 16 h; series mostly up to 61 µM. From the text: U.S. Tox21 Program National Center for Advancing Translational Sciences [NCATS] NIH Chemical Genomics Center [NCGC] U.S. Environmental Protection Agency [EPA] National Institutes of Environmental Health Sciences [NIEHS] National Toxicology Program [NTP] U.S. Food and Drug Administration [FDA] Tox21 Assay Overview: The vitamin D receptor (VDR), a member of nuclear hormone receptor superfamily, plays a critical role in calcium homeostasis and bone metabolism. It is also involved in cell differentiation and growth, and thrombogenicity. To identify the compounds that inhibit VDR signaling, the VDR-UAS-bla HEK 293T cell line (Invitrogen, Carlsbad, CA, USA) containing a beta-lactamase reporter gene under the control of an upstream activator sequence (UAS) was used to screen the Tox21 10K compound library. The cytotoxicity of the Tox21 compound library against the VDR-bla cell line was tested in parallel by measuring the cell viability using CellTiter-Glo assay (Promega, Madison, WI) in the same wells.
Tox21 Assay Protocol Summary: VDR-bla cells were dispensed at 2,000 cells/5 uL of assay medium per well into black wall/clear-bottom 1536-well plates using a Multidrop Combi (Thermo Fisher Scientific, Waltham, MA) dispenser. After the assay plates were incubated at a 37C and 5% CO2 for 4 h, 23 nL of compounds dissolved in DMSO, positive controls or DMSO only was transferred to the assay plate by a Pintool station (Kalypsys, San Diego, CA), followed by addition of 1 uL of 1-alpha, 25-Dihydroxy Vitamin D3 (3 nM, final concentration in the wells) using a Bioraptr Flying Reagent Dispenser (FRD) workstation (Beckman Coulter, Indianapolis, IN). The plates were incubated at 37C and 5% CO2 for 16 h, and then 1 uL of LiveBLAzerTM B/G FRET substrate was added using a Bioraptr FRD. The plates were incubated at room temperature for 2 h and fluorescence intensity was measured by an Envision plate reader (PerkinElmer, Shelton, CT). For cell viability readout that measures cytotoxicity, 3 ul/well of CellTiter-Glo reagent was added into the assay plates using a Bioraptr FRD. After 30 min incubation at room temperature, the luminescence intensity in the plates was measured using a ViewLux plate reader (PerkinElmer).
As to `O=C1OCCO1`, the compound was classed as inactive. As for `C=C(C)[C@@H]1CC=C(C)CC1`, the compound was classed as inactive. Under `O=C(O)CCCCCC(=O)O` stands “inactive”; under `[O-][n+]1cccc(/C(Cl)=N/OC[C@@H](O)CN2CCCCC2)c1`, “inactive”; under `CC(=O)N[C@@H](CO)C(=O)N[C@@H](CC(=O)O)C(=O)N[C@@H](CCCCN)C(=O)N1CCC[C@H]1C(=O)O` (Ac-SDKP-OH), “inactive”.

With `Nc1nnnn1-c1ccccc1`, the compound was classed as inactive. On to `CCCCCCCCCCOC(C)=O`, for which the outcome was inactive. Under `COS(=O)(=O)O` stands “inactive”; under `N#Cc1ccccc1O`, “inactive”; under `COCCc1ccccn1`, “inactive”.

`COc1ccc2c(c1)c1c3n2CCN(C)C3=NCC1`: the call was inactive. Under `CC1(C)O[C@H]2CC(=O)OC[C@]23[C@H]2CC[C@@]4(C)[C@H](c5ccoc5)OC(=O)[C@H]5O[C@]54[C@]2(C)C(=O)C[C@@H]13` stands “inactive”. Turning to `CC(C)=CCC[C@@](C)(O)[C@H]1CC=C(C)CC1`, the outcome was inactive.

As for `COC(=O)c1cc(Cl)cc(Cl)c1`, the compound was classed as inactive. Regarding `CCOc1cccc(N)c1`, the outcome was inactive.

On to `Nc1nc(-c2ccccc2)c(Br)c(=O)[nH]1`, for which the result was inactive. Under `CCC(C)OC(C)CC` (stereo not given) stands “inactive”; under `Fc1ccccc1`, “inactive”; under `COc1cc2c(cc1OC)C(=O)C(CC1CCN(Cc3ccccc3)CC1)C2` (stereo not given), “inactive”. Turning to `CCCCSCCCC`, the call was inactive. Under `CC(=O)O[Si](C)(OC(C)=O)OC(C)=O` stands “inactive”; under `c1ccc(-c2nn[nH]n2)cc1`, “inactive”. Under `CCCC(CC)c1ccccc1` (stereo not given) stands “inactive”; under `CCCCOC(=O)[C@H](C)O`, “inactive”.

On to `CC(C)c1ccc(C=O)cc1`, for which the outcome was inactive. Under `COc1cc(/C=C/C(N)=O)cc(OC)c1OC` stands “inactive”; under `O=Cc1ccccc1Cl`, “inactive”; under `O=C(O)c1cc2ccccc2nc1C(=O)O`, “inactive”.

Turning to `CCO`, the result was inactive. For the compound `CN(C)CCCO[C@@H]1[C@H]2OC(C)(C)O[C@H]2O[C@@H]1C(O)CO` (stereo not given in full), the outcome was inactive. Under `CC(=O)CC(=O)Nc1ccc(C)cc1C` stands “inactive”. Under `N#CCC(=O)NN` stands “inactive”. In the case of `CC(=O)OC(C)=O`, the call was inactive. Regarding `C=CCN1C[C@H](C(=O)N(CCCN(C)C)C(=O)NCC)C[C@@H]2c3cccc4[nH]cc(c34)C[C@H]21`, the call was inactive. With `CC(C)Cn1cnc2c1c(=O)n(C)c(=O)n2C`, the result was inactive. Under `COC(=O)/C=C\C(=O)O` stands “inactive”; under `CCN(CC)CCN`, “inactive”.

Consider `C=C(C)C1CC=C(C)C(=O)C1` (stereo not given), for which the result was inactive. For `CCCC(=O)Nc1ccc(OCC(O)CNC(C)C)c(C(C)=O)c1` (stereo not given), the call was inactive.

On to `C=CC(=O)OCC1CCCO1` (stereo not given), for which the call was inactive.
